The panel holds about 83,000 compounds, 20% with a hit somewhere; the sample as a whole holds those more often.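 96-well plates, one dose, 48 hours. Percent growth reported; active if below 10.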 A number with no mark means an inactive call. Active and inactive are the calls of the source.

Assay in all cases: NCI-60 one-dose screen, 48 h (100 = growth as untreated, 0 = no growth, -100 = all killed)
Conditions in all cases: 10 µM unless noted

The test system of test [1] is HCT-15 colon.
Test [2] concerns HT29 colon.
Test [3] concerns SNB-75 CNS.
The subject of test [4] is SNB-19 CNS.
Test [5] concerns U251 CNS.
The subject of test [6] is PC-3 prostate.
Test [7] concerns SK-MEL-5 melanoma.
In test [8] the test system is UACC-62 melanoma.
In test [9] the test system is LOX IMVI melanoma.
Test [10] concerns SK-MEL-28 melanoma.

Take `COc1ccc(C(=O)N2N=C(c3ccc(F)cc3)CC2c2cn(-c3ccccc3)nc2-c2ccccc2)cc1` (stereo not given): the growth in test [1] was 55.9%; in [2] it was 37.6%; in test [3], 72.5%; in [4], 80%; in test [5] it was 30.6%; in test [6], 71.6%. For the same molecule, the growth in [7] was 90.7%; in [8], 61%; in test [9], 41.8%; in test [10], 71.9%.

Take `CCOCCNc1ccc(S(=O)(=O)c2ccc(N)cc2)cc1N`: the growth was 109% in [1]; 114% in test [2]; 96.7% in test [3]; 114% in test [4]; 98.2% in test [5]; 111% in [6]. Moreover, the growth in test [7] is 102%; in test [8], 95.1%; in [9], 91.1%; in test [10], 112%.

For the molecule `c1coc(CNc2c3ccccc3nc3ccccc23)c1`, the growth is 44.2% in [1]; 35.1% in test [2]; 81.5% in [3]; 62.8% in [4]; 65.1% in test [5]; 67% in test [6]. Moreover, the growth in test [7] was 84.3%; in test [8] it was 66.1%; in [9], 37.1%; in [10] it was 97.7%.

Take `CC1=CCC2C1CC=C(C)C(CC[C@H]1[C@@](C)(O)CCC3OC(C)(C)[C@H](OC(=O)c4ccccc4)CC[C@@]31C)C2(C)C` (stereo not given in full): the growth is 81.9% in test [1]; 76.6% in test [2]; 75.9% in test [3]; 105% in test [4]; 61.2% in test [5]; 26.2% in test [6]. For the same molecule, the growth was 79.9% in [7], 67.4% in [8], 67% in test [9] and 109% in [10].

Regarding `O=C(Nc1cccc(C2=NCCN2)c1)c1ccc(N=Nc2ccc(C(=O)Nc3cccc(C4=NCCN4)c3)cc2)cc1`, the growth in test [1] was 82.2%; in test [2], 71.8%; in test [3], 48.7%; in test [4] it was 53.2%; in [5], 16.5%; in test [6], 63.4%. Besides, the growth in test [7] was 80.4%; in test [8], 68.4%; in [9], 75.8%; in test [10] it was 59.3%.

For the molecule `Oc1ccc(-c2nc3ccccc3s2)cc1CN(Cc1ccccn1)Cc1ccccn1`, the growth in test [1] was 15.2%; in test [2], 25.7%; in test [3], 38.7%; in test [4], 20.5%; in [5], 8.51% (active); in test [6], 30.3%. For the same molecule, the growth was -67.4% (active) in test [7], 8.93% (active) in test [8], 2.31% (active) in test [9] and 33.1% in [10].

As for `CCC1N=C(N)N=C(N)N1c1ccc(Cl)cc1` (stereo not given), the growth in [1] is 105%; in test [2] it was 72.1%; in test [3], 91.7%; in test [4] it was 106%; in test [5], 58.8%; in [6], 62.6%. The growth in test [7] was 49.5%; in [8], 100%; in [9], 68.6%; in [10], 101%.

For the molecule `Brc1ccsc1Br`, the growth in test [1] is 111%; in test [2], 105%; in test [3], 83.5%; in [4] it was 106%; in [5], 109%; in [6] it was 107%. The growth was 106% in test [7], 109% in test [8], 108% in test [9] and 106% in [10].

In the case of `CCCCc1nc(Cl)c(C2CC(c3ccc(S(N)(=O)=O)cc3)=NN2c2ccc(C#N)cc2)[nH]1` (stereo not given), the growth in [1] is 97%; in test [2] it was 100%; in [3], 87.5%; in test [4], 84.9%; in [5], 76.7%; in test [6], 69.4%. In addition, the growth in test [7] was 78.3%; in test [8], 68%; in test [9] it was 86.6%; in test [10] it was 107%.

For the molecule `CC(C)CC1NC(=O)C(CC(C)C)N(CO)C1=O` (stereo not given), the growth in [1] was 103%; in [2], 94.3%; in test [3], 93.4%; in test [4], 99.6%; in [5] it was 111%; in [6], 97.3%. Also, the growth is 104% in test [7], 96.9% in [8], 106% in [9] and 121% in test [10].

For the molecule `O=C(NCCN1CCCCC1)n1cc(-c2ccncc2)c(-c2ccc(Cl)c(O)c2)n1`, the growth in test [1] was 86.6%; in test [2], 95.5%; in test [3] it was 78.9%; in test [4], 101%; in test [5], 98.5%; in test [6], 84.6%. The growth was 73.2% in [7], 37.9% in [8], 64.7% in test [9] and 37.5% in [10].

Turning to `O=c1c2cc(Br)cc(Br)c2nc(-c2ccc(Cl)cc2)n1/N=C/c1cccc(F)c1`, the growth in test [1] is 75.2%; in test [2], 62.1%; in test [3], -0.938% (active); in test [4] it was 57.6%; in test [5], 43.3%; in test [6], 67%. The growth is 70.9% in [7], 74.6% in test [8], 62.4% in test [9] and 85.1% in test [10].

As to `CCCCCCCCCCCC1=NC(C)(C)CN1CC(C)O` (stereo not given), the growth in test [1] was 6.24% (active); in test [2], -48.3% (active); in [3], 61.8%; in [4], 96.8%; in test [5] it was 33.9%; in test [6] it was 51.4%. The growth is 34% in test [7], -49.4% (active) in test [8], 6.88% (active) in test [9] and 59.8% in test [10].

With `Cc1cc(Nc2c3ccccc3nc3ccccc23)ccc1NS(C)(=O)=O`, the growth is 19.8% in test [1]; 18.2% in test [2]; 51.3% in test [3]; 58% in test [4]; 27.1% in test [5]; 33.2% in [6]. Also, the growth in [7] is 43.4%; in [8], 57%; in test [9] it was 28.3%; in [10] it was 57.2%.

The values above are taken from PubChem BioAssay (NCI).
